Results published in PubChem BioAssay (EPA / NIEHS).
Values joined by “and” are separate entries in the source; they are usually repeats but may differ in a detail not shown here. Equal values may be shown once. Inconclusive results are not listed. Active and inactive are the calls of the source. Rule for the calls: active = hit-call score of the fitted dose curve at least 0.9, where 1 is the maximum; inconclusive = response in the unintended direction; inactive = score below 0.9.

These molecules were tested against human Dopamine Transporter (DAT), SLC6A3 (gene 6531) (UniProt Q01959) (assay: NVS_TR_hDAT: NovaScreen (NVS) Transporter Assay for human Dopamine Transporter (DAT) (AID 2283374);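 note: activity means loss of bound radioligand signal relative to DMSO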).
Sequence of human Dopamine Transporter (DAT), SLC6A3 (gene 6531) (Q01959 whole entry, looked up): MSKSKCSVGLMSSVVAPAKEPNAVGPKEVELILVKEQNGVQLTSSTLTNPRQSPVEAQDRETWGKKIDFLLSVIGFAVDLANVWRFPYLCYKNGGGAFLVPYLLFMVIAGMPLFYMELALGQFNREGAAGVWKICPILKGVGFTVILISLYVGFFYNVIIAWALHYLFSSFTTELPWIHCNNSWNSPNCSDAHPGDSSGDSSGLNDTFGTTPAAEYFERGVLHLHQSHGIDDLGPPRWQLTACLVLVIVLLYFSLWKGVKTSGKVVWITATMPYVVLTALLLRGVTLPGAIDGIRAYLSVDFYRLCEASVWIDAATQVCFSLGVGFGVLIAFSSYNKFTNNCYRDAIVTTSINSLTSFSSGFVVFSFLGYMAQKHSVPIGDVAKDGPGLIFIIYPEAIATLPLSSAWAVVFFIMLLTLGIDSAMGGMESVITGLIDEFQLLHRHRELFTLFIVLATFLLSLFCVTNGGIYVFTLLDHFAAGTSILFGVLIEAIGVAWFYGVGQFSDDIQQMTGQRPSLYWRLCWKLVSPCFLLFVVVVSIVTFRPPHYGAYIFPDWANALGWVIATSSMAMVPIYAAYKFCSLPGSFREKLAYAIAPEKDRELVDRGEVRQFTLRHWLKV
Procedure: NVS_TR_hDAT is a biochemical, single-readout assay that uses extracted gene-proteins in a cell-free assay. Measurements were taken 1 hour after chemical dosing in a 96-well plate.NVS_TR_hDAT is one of one assay component(s) measured or calculated from the NVS_TR_hDAT assay. It is designed to make measurements of radioligand binding, a form of binding reporter, as detected with scintillation counting signals by Filter-based radiodetection technology.Data from the assay component NVS_TR_hDAT was analyzed into 1 assay endpoint. This assay endpoint, NVS_TR_hDAT, was analyzed in the positive analysis fitting direction relative to DMSO as the negative control and baseline of activity. Using a type of binding reporter, loss-of-signal activity can be used to understand changes in the binding as they relate to the gene SLC6A3. Furthermore, this assay endpoint can be referred to as a primary readout, because the performed assay has only produced 1 assay endpoint. To generalize the intended target to other relatable targets, this assay endpoint is annotated to the transporter intended target family, where the subfamily is neurotransmitter transporter.
Binding assays used specific radioligands (tritiated, iodinated) with non-radioactive competitive displacement ligands in agonist or antagonist protocols (as indicated) and various reference compounds and inhibitors to titrate specific binding to receptors and transporters. Most enzyme assays (CYPs, kinases, phosphatases, proteases, HDACs) used recombinant protein and specific substrates (fluorescence mostly, some colorimetric and radioactive) and inhibitors, followed by a biochemical separation of substrate and product. All assays for the biochemical HTS were initially run in duplicate at a single concentration (10 uM for CYP450 assays and 25 uM for all others). […] Each assay was run with positive and negative controls, and concurrent controls on every plate. The follow-up (secondary) screen tested active chemical-pairs in concentration series, as well as a few additional assays not tested in the primary screen, some selected negative inactives, and several cases re-run in the concentration series for confirmatory purposes.
In the case of `Cc1nn(C)c(Oc2ccccc2)c1C=NOCc1ccc(C(=O)OC(C)(C)C)cc1`, the outcome is reported as “inactive”. `c1ccc(Nc2ccccc2)cc1` was tested, and the AC50 was 4.96 µM (active). With `C#CCOC(=O)[C@@H](C)Oc1ccc(Oc2ncc(Cl)cc2F)cc1` the AC50 was 7.24 µM (active). `CCCCCCC(C)OC(=O)COc1nc(F)c(Cl)c(N)c1Cl` (stereo not drawn) was tested, and the outcome was “inactive”. `CC(C)CCCCCCc1ccc(O)cc1` was tested, and the AC50 was 8.36 µM (active). In the case of `CCCCOCCOCCOCc1cc2c(cc1CCC)OCO2`, the AC50 is reported as 35.7 µM (active). In the case of `Oc1ccc(C(c2ccc(O)cc2)C(Cl)(Cl)Cl)cc1`, the AC50 is reported as 0.446 µM (active). `CCOC(=O)C(C)Oc1ccc(Oc2cnc3cc(Cl)ccc3n2)cc1` (stereo not drawn) was tested, and the outcome was “inactive”. `CC(C)(C)[C@@H](O)[C@@H](Cc1ccc(Cl)cc1)n1cncn1` was tested, and the AC50 was 2.39 µM (active). `CCN(Cc1c(F)cccc1Cl)c1c([N+](=O)[O-])cc(C(F)(F)F)cc1[N+](=O)[O-]` was tested, and the outcome was “inactive”. In the case of `CC(C)(c1ccc(O)cc1)c1ccc(O)cc1`, the AC50 is reported as 8.34 µM (active) [middle of 4 runs]. With `CCOC(=O)NCCOc1ccc(Oc2ccccc2)cc1` the AC50 was 3.08 µM (active). For `N#CSCSc1nc2ccccc2s1`, the AC50 was 13.7 µM (active) and 3.9 µM (active).
